Pf growth 96h: inhibits malaria parasite growth, 96 h | P. falciparum luciferase reporter growth, 96 h | Potency, µM (titrated, usually from 28.7 µM), most hits filed as inhibitors | 320,000 compounds, 6.9% hits | AID 504834; active means well fitted inhibition curve with a large enough effect; inconclusive means small, poorly fitted or top-dose-only effect, or another doubt; inactive means no such curve, though single readings can be large or run the other way
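Two-generation exposure (96 h) targets delayed-death phenotype. Reporter parasites carrying integrated firefly luciferase, in red cells at 2% hematocrit and 0.05% parasitemia final, kept at 37 C, 5% CO2; luminescence loss indicates inhibition.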
NS1 inh: influenza NS1 inhibition | Potency, µM (titrated, usually from 46.1 µM) | 270,000 compounds, 0.4% hits | AID 2326; further: actives are rising curves; nearly all actives have a fitted effect of over 50% in size
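Compounds were scored for reversing the slow growth caused by influenza A NS1 in S. cerevisiae, measured by optical density at 600 nm. Assay medium contained 2% galactose at pH 6.0; NS1-free yeast of the same strain were the positive control.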
Pf growth 48h: P. falciparum growth inhibition at 48 hours (one generation); Potency, µM (titrated, usually from 28.7 µM), most hits filed as inhibitors; AID 504832; 310,000 compounds, 5.9% hits; P. falciparum luciferase growth in erythrocytes, 48 h; active means well fitted inhibition curve with a large enough effect; inconclusive means small, poorly fitted or top-dose-only effect, or another doubt; inactive means no such curve, though single readings can be large or run the other way
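Read-out is firefly luciferase luminescence from an integrated reporter in P. falciparum, so falling signal marks reduced parasite growth. Infected erythrocytes were at 2% hematocrit and 0.1% parasitemia (final) in Albumax-supplemented RPMI 1640.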
SARS PLP yeast: SARS-CoV PLP inhibition in yeast. S. cerevisiae expressing SARS-CoV PLpro, growth rescue. Potency, µM (top dose mostly 32.9 µM), most hits filed as activators. AID 485353. 330,000 compounds, 0.19% hits; further: nearly all actives have a fitted effect of over 55% in size
NS1 inh valid: influenza NS1 function inhibition validation. shares compounds with NS1 inh. AID 492980. 1,400 tested, under 10 active. activity change, negative = inhibition, % at 32.9 µM. influenza NS1 function cell assay, 15-point titration
Flu PR8 replic: reduces influenza A/PR/8/34 replication in MDCK cells; shares compounds with NS1 inh; MDCK infected influenza A/PR/8/34, virus titer TCID50; active compounds read low; virus titer (log TCID50), log10 TCID50 at 5 µM; 95 compounds, 30% hits; call rule not given here
A number is an active result; - = inactive; ? = inconclusive; . = no result shown; [ ] = remark or other dose. This is a sample that favours compounds with a hit; in the whole collection about 10% have one here. Unless noted, the call rests on the fitted dose curve.

SMILES	Pf growth 96h	NS1 inh	Pf growth 48h	SARS PLP yeast	NS1 inh valid	others
COC(=O)c1c(NC(=O)CN2CCCC(C)C2)c2c(C)cccc2n1C (configuration not stated)	.	5.01µM	.	-	-
COc1cccc(NS(=O)(=O)c2ccc3[nH]cc(C(=O)NCCC(C)C)c(=O)c3c2)c1	-	4.5µM	9.3µM	-	-
CCOC(=O)C1=C(c2ccccc2)N=c2s/c(=C\c3ccc(O)cc3)c(=O)n2C1c1cccs1 (configuration not stated)	2.62µM	7.08µM	2.94µM	-	-
COc1ccccc1/C=C/C(=O)OCC(=O)Nc1cc(C(F)(F)F)ccc1N1CCOCC1	?	-	-	-	.
O=C(Nc1cccc2ccccc12)c1ccccc1NS(=O)(=O)c1cccc2cccnc12	-	11.2µM	-	-	?
Nc1c2c(nc3sc4c(c13)CCCCC4)CCCC2	-	-	?	-	.
COCc1ccc(C(=O)NC(C)c2cnn(-c3ccccc3C)c2C)o1 (configuration not stated)	-	-	-	-	.
O=C(CSc1nncc2ccccc12)Nc1cccc(O)c1	-	-	?	-	.
N#CCC(=O)N/N=C/c1ccc(N2N=C(c3ccccc3)CC2c2ccccc2)cc1 (configuration not stated)	?	1.1µM	?	-	-
COCCn1c(C)cc(/C=C2/SC(=O)N(CC(=O)N3CCCC3)C2=O)c1C	-	-	-	-	.
CC1(C)NC(=O)N(CC(=O)N2CCN(c3ccc([N+](=O)[O-])cc3)CC2)C1=O	?	.	-	-	.
CC(Sc1nc(N)cc(=O)[nH]1)C(=O)Nc1cccc(Cl)c1 (configuration not stated)	-	10µM	-	-	-
COc1ccc(Cc2nnc(-c3cccc(C)c3)o2)cc1OC	-	-	-	?	.
O=C(NCCN1C(=O)S/C(=C\c2ccc(F)cc2)C1=O)C1CCN(S(=O)(=O)c2cccs2)CC1	-	?	-	-	-
O=C(CSc1nc2ccccc2c(=O)n1-c1ccccc1Cl)Nc1cccc(S(=O)(=O)N2CCOCC2)c1	-	11µM	?	-	-	Flu PR8 replic=6.7
Cc1ccc(S(=O)(=O)c2cc3c(=O)n4cccc(C)c4nc3n(C3CCCCC3)c2=N)cc1	-	-	-	-	.
Cc1cc(Oc2ccc(=O)n(C)n2)nc(=S)[nH]1	-	-	-	-	.
COc1nc(-c2ccccc2)ncc1S(=O)(=O)c1ccccc1	?	-	?	-	.
CCCCCCN(C(=O)CCCCCN1C(=O)NC(c2ccc(-c3ccccc3)cc2)C(C(=O)OCc2ccccc2)=C1C)C(C(=O)NCCCC)c1ccc(OCC(=O)OC)c(C(=O)OC)c1 (configuration not stated)	2.62µM	11.2µM	2.33µM	-	-
O=C1CN(C(=O)COC(=O)c2ccc(N3CCCCCC3)c([N+](=O)[O-])c2)c2ccccc2N1	6.57µM	10µM	?	-	-
Cc1ccc(S(=O)(=O)NCC(=O)N(CC(=O)NCc2ccc(F)cc2)CC2CCCO2)cc1 (configuration not stated)	?	-	-	-	.
O=C1C=CC(=O)N1c1ccc(Sc2ccc([N+](=O)[O-])cc2)cc1	-	-	-	-	.
C#CCCc1ccccc1/C=[N+](/C)[O-]	-	.	?	-	.
O=C(Nc1nc(-c2ccccc2)cs1)c1ccc(S(=O)(=O)N2CCc3ccccc32)cc1	?	5.01µM	?	-	?
Cc1oc(C)c2c(=O)ccc3c(c12)OC(N)=C(C#N)C3c1ccc(F)cc1 (configuration not stated)	-[5.75 µM]	8.91µM	13.1µM	-	-
SMILES	Pf growth 96h	NS1 inh	Pf growth 48h	SARS PLP yeast	NS1 inh valid	others
Cc1ccccc1OCC(=O)N(Cc1nc(-c2ccccc2)no1)C(C)C	-	-	?	-	.
Cc1cc2cc(CNC(=O)c3ccc(S(=O)(=O)N4CCOCC4)cc3)ccc2n1C	?	11µM	13µM	-	-
CC1CN(c2ccc(Cl)cc2)c2nc3c(c(=O)[nH]c(=O)n3C)n2C1 (configuration not stated)	-	-	-	-	.
O=C(CSc1nc2ccccc2c(=O)n1-c1ccc(F)cc1)Nc1cc(S(=O)(=O)N2CCOCC2)ccc1Cl	3.7µM	13µM	6.6µM	-	-
COc1ccc(C2(CNS(=O)(=O)c3ccccc3)CCOCC2)cc1	-[5.75 µM]	-	-	-	.
COC(=O)C1=C(C)N(Cc2ccccc2)C(=NCc2ccccc2)N[C@H]1c1cccc(C(F)(F)F)c1	.	.	.	-	.
Cc1cc2n(c1)CCn1c(C)ccc1-2	.	12.6µM	-	-	-
CC(=O)c1ccc(NC(=O)CCNC(=O)c2ccccc2Cl)cc1	-	-	-	-	.
COc1ccc(C2CC(=O)C=C(NNS(=O)(=O)c3ccc(C)cc3)C2)cc1 (configuration not stated)	-	4µM	-	-	-
c1ccc2c(c1)oc1c(NCC3CCCO3)ncnc12 (configuration not stated)	-	-	-	-	.
O=c1c2ccccc2nc(CN2CCCCCC2)n1-c1ccc(F)cc1	.	?	?	-	.
CN(C)CCNC(=O)Cn1nc(C(F)F)cc1C1CC1	.	-	-	-	.
Cc1ccc(C)c2[nH]c(=O)c(CN(Cc3ccc4c(c3)OCO4)Cc3nnnn3Cc3ccco3)cc12	?	11µM	8.3µM	-	-
COc1ccc2[nH]c(=O)c(CN(Cc3ccco3)Cc3nnnn3Cc3ccccc3)cc2c1	.	13µM	?	-	-
Cn1c(O)c(C=NCc2ccco2)c(=O)n(C)c1=O	-	8.91µM	.	-	-
O=C(OCc1nc(-c2ccccc2Cl)no1)c1ccco1	-	.	-	-	.
Cc1cc(C)c2nc(NC(=O)c3cccc(S(=O)(=O)N4CCc5ccccc54)c3)sc2c1	-	17.8µM	-	-	-
COc1ccc(N2CCN(C(=O)CCC(=O)N3CCOc4ccc(Cl)cc43)CC2)cc1	?	-	-	-	.
c1ccc(CCNC2=NCCCS2)cc1	?	?	?	-	-
CCCN1CCc2cccc3c2C1Cc1ccc(O)c(O)c1-3 (configuration not stated)	.	-	.	.	.
COc1ccc(-n2c(SCC(=O)N3CCCCC3)nc(O)cc2=O)cc1	-	11.2µM	?	-	?	Flu PR8 replic=-
O=[N+]([O-])c1cccc(C(=NCc2ccccc2)NO)c1	-	-	-	-	.
Cc1ccc(S(=O)(=O)N(C)c2ccc(C(=O)Nc3ccccn3)cc2)cc1	?	.	?	-	.

Compound activity deposited in PubChem BioAssay by National Center for Advancing Translational Sciences (NCATS).
